Measurements published in PubChem BioAssay (EPA / NIEHS).
Several values for one entry are separate records, joined by “and”; a condition that tells them apart may be missing. Equal values may be shown once. Records with an inconclusive call do not appear. Some structures have more than one record in an assay (separate samples or runs), and their calls can disagree. Activity calls are given as the source filed them. How the source made its calls: active means hit-call score of the fitted dose curve at least 0.9, where 1 is the maximum; inconclusive means response in the unintended direction; inactive means score below 0.9.

Key:
[1] = ATG_XTT_Cytotoxicity: Cytotoxicity Assessment in the Attagene TRANS-FACTORIAL HepG2 Assay (AID 2283584);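 on AC50: cells exposed to compound for 24 h before reading; active means loss of viability signal versus DMSO baseline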
Summary of the method: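 Cells: human HepG2, transiently transfected with MRTU reporter constructs. Exposure 24 h. Readout: XTT, cell number. Baseline/neg ctrl DMSO; loss-of-signal scored.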

[2] = TOX21_p53_BLA_p2_viability: Viability Assessment in the Tox21 HCT-116 p53 Agonism Beta-lactamase Assay, Phase 2 (AID 2283591);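 further: compound exposure lasted 16 h at 37 °C; actives lower the ATP signal meaning cytotoxicity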
Summary of the method: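 Cytotoxicity readout: CellTiter-Glo ATP luminescence, 30 min at room temperature, after the beta-lactamase read. Cells were HCT116 exposed 16 h at 37C to compounds pin-transferred at 217-fold dilution from DMSO stocks.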

[3] = molecular target: Cellular tumor antigen p53 (Homo sapiens) (UniProt P04637); experiment: TOX21_p53_BLA_p2_ratio: Tox21 HCT-116 p53 Agonism Beta-lactamase Assay, Ratio, Phase 2 (AID 2283592)
Summary of the method: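 Plated HCT116 p53-bla cells (4000/well) received compound after 5 h, then 16 h at 37C/5% CO2. CCF4-AM added, 2 h RT. Ratio of 460 to 530 nm emission taken as the p53 reporter signal.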

[4] = molecular target: Cellular tumor antigen p53 (Homo sapiens) (UniProt P04637); experiment: TOX21_p53_BLA_p3_ratio: Tox21 HCT-116 p53 Agonism Beta-lactamase Assay, Ratio, Phase 3 (AID 2283596)
Summary of the method: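 Cells were seeded at 4000/well, rested 5 h at 37C, then dosed with DMSO compound solutions (217-fold dilution) for 16 h. CCF4-AM substrate was loaded for 2 h at room temperature, and the 460/530 nm emission ratio was fitted for gain of signal versus DMSO.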

[5] = molecular target: Cellular tumor antigen p53 (Homo sapiens) (UniProt P04637); experiment: TOX21_p53_BLA_p5_ratio: Tox21 HCT-116 p53 Agonism Beta-lactamase Assay, Ratio, Phase 5 (AID 2283599)
Summary of the method: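 Beta-lactamase reporter ratio (blue 460 nm over green 530 nm, 405 nm excitation) after 2 h CCF4-AM loading, in HCT-116 cells exposed 16 h at 37 C to compounds pinned at 217-fold dilution. Increases relative to DMSO baseline scored.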

[6] = TOX21_p53_BLA_p5_viability: Viability Assessment in the Tox21 HCT-116 p53 Agonism Beta-lactamase Assay, Phase 5 (AID 2283600)
Summary of the method: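 Workflow: seed 4000 cells per well, wait 5 h, add compounds (DMSO, 217-fold dilution), incubate 16 h, load CCF4-AM 2 h, add CellTiter-Glo, read luminescence after 30 min.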

[7] = molecular target: Cellular tumor antigen p53 (Homo sapiens) (UniProt P04637); experiment: TOX21_p53_BLA_p4_ratio: Tox21 HCT-116 p53 Agonism Beta-lactamase Assay, Ratio, Phase 4 (AID 2283601)
Summary of the method: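 Signal is the blue/green (460nm/530nm) ratio of cleaved versus uncleaved CCF4-AM substrate, read after 2 h substrate loading. Cells were HCT116 carrying the p53-responsive beta-lactamase reporter, dosed 16 h at 37C, 5% CO2; CellTiter-Glo measured in parallel.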

[8] = TOX21_p53_BLA_p3_viability: Viability Assessment in the Tox21 HCT-116 p53 Agonism Beta-lactamase Assay, Phase 3 (AID 2283593);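 further: cells exposed to compound for 16 h before reading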
Summary of the method: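 Cellular ATP was quantified by CellTiter-Glo luminescence, read after 30 min at room temperature. Beforehand, HCT116 cells (4000/well) received compound 5 h post-seeding, 217-fold diluted from DMSO, then incubated 16 h at 37C.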

[9] = TOX21_p53_BLA_p4_viability: Viability Assessment in the Tox21 HCT-116 p53 Agonism Beta-lactamase Assay, Phase 4 (AID 2283597);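 further: hits lower the luminescence signal meaning cytotoxicity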
Summary of the method: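 Readout: ATP luminescence (CellTiter-Glo), measured 30 min after reagent addition at RT. The reagent followed a 2 h CCF4-AM incubation, and the cells had been exposed to compound for 16 h at 37C.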

Cellular tumor antigen p53 (Homo sapiens), sequence (P04637 whole entry, looked up): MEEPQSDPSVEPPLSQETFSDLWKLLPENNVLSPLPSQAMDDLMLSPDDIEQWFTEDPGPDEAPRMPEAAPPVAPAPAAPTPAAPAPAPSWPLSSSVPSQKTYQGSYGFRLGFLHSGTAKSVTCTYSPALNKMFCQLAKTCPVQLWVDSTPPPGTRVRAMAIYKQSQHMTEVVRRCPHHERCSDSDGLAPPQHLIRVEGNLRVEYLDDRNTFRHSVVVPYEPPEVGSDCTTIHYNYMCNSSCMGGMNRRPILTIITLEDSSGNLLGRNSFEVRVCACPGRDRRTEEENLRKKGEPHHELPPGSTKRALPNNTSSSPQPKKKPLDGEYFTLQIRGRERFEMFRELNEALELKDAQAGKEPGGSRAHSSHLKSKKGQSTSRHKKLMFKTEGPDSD

For CC(C)(C)c1ccc(C(=O)O)cc1, the outcome [1] was “inactive”, the outcome [2] was “inactive” and the outcome [3] was “inactive”. The outcome [4] was “inactive”, the outcome [5] was “inactive” and the outcome [6] was “inactive”. The outcome [7] was “inactive”.
In the case of CCCOC(=O)c1c(Cl)c(Cl)c(Cl)c(Cl)c1C(=O)OCCC, the outcome [1] is reported as “inactive” and the outcome [3] is reported as “inactive”.
In the case of CS(C)=O, the outcome [1] is reported as “inactive”, the outcome [3] is reported as “inactive” and the outcome [8] is reported as “inactive”. The outcome [4] was “inactive”, the outcome [9] was “inactive” and the outcome [5] was “inactive”. The outcome [6] was “inactive” and the outcome [7] was “inactive”.
In the case of O=C1NC2NC(=O)NC2N1 (stereo not given), the outcome [1] is reported as “inactive”, the outcome [2] is reported as “inactive” and the outcome [3] is reported as “inactive”. For the same compound, the outcome [4] was “inactive”, the outcome [9] was “inactive” and the outcome [5] was “inactive”. The outcome [6] was “inactive” and the outcome [7] was “inactive”.
With Cc1occc(=O)c1OC(=O)C(C)C the outcome [1] was “inactive”, the outcome [3] was “inactive” and the outcome [8] was “inactive”. The outcome [4] was “inactive”.
In the case of O=C(CS)OCCOC(=O)CS, the outcome [1] is reported as “inactive”, the outcome [2] is reported as “inactive” and the AC50 [3] is reported as 42.9 µM (active). The AC50 [4] was 39.3 µM (active), the outcome [9] was “inactive” and the AC50 [5] was 58.3 µM (active). For the same compound, the AC50 [7] was 53.3 µM (active).
In the case of C=COCCOCCOC=C, the outcome [1] is reported as “inactive”, the outcome [2] is reported as “inactive” and the outcome [4] is reported as “inactive”. The outcome [9] was “inactive” and the outcome [7] was “inactive”.
In the case of C1CCOC1, the outcome [1] is reported as “inactive”, the outcome [2] is reported as “inactive” and the outcome [8] is reported as “inactive”. The outcome [4] was “inactive” and the outcome [7] was “inactive”.
In the case of CC(C=O)Cc1ccc(C(C)(C)C)cc1 (stereo not given), the outcome [1] is reported as “inactive”, the outcome [3] is reported as “inactive” and the outcome [8] is reported as “inactive”. For the same compound, the outcome [4] was “inactive”, the outcome [9] was “inactive” and the outcome [5] was “inactive”. For the same compound, the outcome [6] was “inactive” and the outcome [7] was “inactive”.
With CCC(C)S (stereo not given) the outcome [1] was “inactive”, the outcome [2] was “inactive” and the outcome [3] was “inactive”. For the same compound, the outcome [8] was “inactive”, the outcome [5] was “inactive” and the outcome [6] was “inactive”.
In the case of C=C1CC[C@H](O)C/C1=C/C=C1\CCC[C@]2(C)[C@@H]([C@H](C)/C=C/[C@H](C)C(C)C)CC[C@@H]12, the outcome [1] is reported as “inactive”, the AC50 [3] is reported as 76.4 µM (active) and 45.8 µM (active) and the outcome [3] is reported as “inactive”. For the same compound, the AC50 [8] was 61.1 µM (active) and 45.8 µM (active) and 42.2 µM (active), the outcome [4] was “inactive” and the AC50 [9] was 45.8 µM (active). For the same compound, the outcome [9] was “inactive”, the AC50 [5] was 70.5 µM (active) and the outcome [5] was “inactive”. For the same compound, the AC50 [6] was 79.6 µM (active), the outcome [6] was “inactive” and the outcome [7] was “inactive”.
For C=CCOC(=O)CCCCCC, the outcome [1] was “inactive”, the outcome [2] was “inactive” and the outcome [4] was “inactive”. For the same compound, the outcome [9] was “inactive” and the outcome [7] was “inactive”.
In the case of CCOCCOCCOCC, the outcome [1] is reported as “inactive”, the outcome [2] is reported as “inactive” and the outcome [3] is reported as “inactive”. For the same compound, the outcome [8] was “inactive” and the outcome [5] was “inactive”.
For COC(=O)c1ccc(C)cc1C1=NC(C)(C(C)C)C(=O)N1 (stereo not given) (tested in a mixture with another compound), the outcome [1] was “inactive”, the outcome [2] was “inactive” and the outcome [3] was “inactive”. The outcome [4] was “inactive”, the outcome [9] was “inactive” and the outcome [6] was “inactive”.
For Nc1c(Cl)cc(Cl)cc1[N+](=O)[O-], the outcome [1] was “inactive”, the outcome [2] was “inactive” and the outcome [3] was “inactive”. The outcome [9] was “inactive”, the outcome [6] was “inactive” and the outcome [7] was “inactive”.
For O=C(Nc1ccc2c(O)c(N=Nc3ccc(N=Nc4ccc(S(=O)(=O)O)cc4)cc3)c(S(=O)(=O)O)cc2c1)c1ccccc1, the outcome [1] was “inactive”, the outcome [2] was “inactive” and the outcome [9] was “inactive”. The outcome [7] was “inactive”.
With CCCCCCCCCCCCCC(=O)OCC(O)CO (stereo not given) the outcome [1] was “inactive”, the outcome [2] was “inactive” and the outcome [3] was “inactive”. The outcome [5] was “inactive” and the outcome [6] was “inactive”.
With CCCCCCCCSCCO the outcome [1] was “inactive”, the outcome [2] was “inactive” and the outcome [5] was “inactive”.
For O=C1OC[C@H](Cc2cccc(O)c2)[C@H]1Cc1cccc(O)c1, the outcome [1] was “inactive”, the outcome [2] was “inactive” and the outcome [5] was “inactive”. For the same compound, the outcome [6] was “inactive” and the outcome [7] was “inactive”.
In the case of CCCCSCCCC, the outcome [1] is reported as “inactive”, the outcome [2] is reported as “inactive” and the outcome [3] is reported as “inactive”. The outcome [4] was “inactive”, the outcome [5] was “inactive” and the outcome [6] was “inactive”.
In the case of CCCCCCCCCCCC(=O)OC[C@@H](O)[C@H]1OC[C@H](O)[C@H]1O, the outcome [1] is reported as “inactive”, the outcome [2] is reported as “inactive” and the outcome [3] is reported as “inactive”. The outcome [8] was “inactive”, the outcome [5] was “inactive” and the outcome [6] was “inactive”. For the same compound, the outcome [7] was “inactive”.
With c1ccc(CCc2ccccc2)cc1 the outcome [1] was “inactive”, the outcome [2] was “inactive” and the outcome [3] was “inactive”. The outcome [5] was “inactive”, the outcome [6] was “inactive” and the outcome [7] was “inactive”.
With COC(C)(C)CC(C)=O the outcome [1] was “inactive”, the outcome [2] was “inactive” and the outcome [8] was “inactive”. The outcome [4] was “inactive” and the outcome [5] was “inactive”.
In the case of CCOC(=O)COC(=O)c1cc(Oc2ccc(C(F)(F)F)cc2Cl)ccc1[N+](=O)[O-], the outcome [1] is reported as “inactive”, the outcome [2] is reported as “inactive” and the outcome [3] is reported as “inactive”. The outcome [8] was “inactive”, the outcome [9] was “inactive” and the outcome [6] was “inactive”.
In the case of C[Si]1(C)O[Si](C)(C)O[Si](C)(C)O1, the outcome [1] is reported as “inactive”, the outcome [2] is reported as “inactive” and the outcome [4] is reported as “inactive”. The outcome [7] was “inactive”.
In the case of Cc1c(C2(c3cc(Br)c(O)c(Br)c3C)OS(=O)(=O)c3ccccc32)cc(Br)c(O)c1Br, the outcome [1] is reported as “inactive”, the outcome [2] is reported as “inactive” and the AC50 [8] is reported as 37.1 µM (active). The outcome [4] was “inactive”, the AC50 [9] was 28.4 µM (active) and the outcome [6] was “inactive”. For the same compound, the outcome [7] was “inactive”.
For CCCCCCCCc1ccc(S(=O)(=O)O)cc1, the outcome [1] was “inactive”, the outcome [3] was “inactive” and the outcome [8] was “inactive”. The outcome [4] was “inactive”, the AC50 [9] was 33.7 µM (active) and the outcome [5] was “inactive”. For the same compound, the outcome [6] was “inactive” and the outcome [7] was “inactive”.
With Oc1c(Cl)cc(Cl)c(Cl)c1Cc1c(O)c(Cl)cc(Cl)c1Cl the outcome [1] was “inactive”, the AC50 [3] was 10.3 µM (active) and 583 nM (active) and 984 nM (active) and the AC50 [8] was 39.9 µM (active) and 568 nM (active). The outcome [8] was “inactive”, the AC50 [4] was 19.5 µM (active) and 446 nM (active) and 1.07 µM (active) and the AC50 [9] was 36.9 µM (active) and 49.3 µM (active) and 1.62 µM (active). For the same compound, the AC50 [5] was 13.8 µM (active) and 26.4 µM (active) and 18.6 µM (active), the outcome [6] was “inactive” and the AC50 [7] was 42.2 µM (active) and 43.5 µM (active) and 6.65 µM (active).
For CC(C)OCCO, the outcome [1] was “inactive”, the outcome [3] was “inactive” and the outcome [8] was “inactive”. The outcome [4] was “inactive”, the outcome [9] was “inactive” and the outcome [5] was “inactive”. The outcome [6] was “inactive”.
In the case of CCCCC(CC)COC(=O)c1ccc(O)cc1 (stereo not given), the AC50 [1] is reported as 100 µM (active) and 121 µM (active), the AC50 [3] is reported as 76.7 µM (active) and 74.7 µM (active) and the AC50 [8] is reported as 84.1 µM (active). For the same compound, the outcome [8] was “inactive”, the AC50 [4] was 72.6 µM (active) and 85.1 µM (active) and the AC50 [9] was 72.2 µM (active) and 45.9 µM (active). For the same compound, the AC50 [5] was 69.4 µM (active) and 62.4 µM (active), the AC50 [6] was 56.6 µM (active) and 66.6 µM (active) and the AC50 [7] was 86 µM (active) and 72.3 µM (active).
